{"source": "PubChem BioAssay (NCI)", "note": "“And” between values parts separate entries of the source, which are not always exact repeats. Identical values can stand only once. Compounds without any hit were thinned out: in the full panel of roughly 83,000, 20% have a hit.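 Values shown are percent growth following 48 h exposure of cells in 96-well plates to a single concentration of compound; below 10 was considered active.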 The source made the active and inactive calls."}
{"tested_on": "HL-60(TB) leukemia", "assay": "NCI-60 one-dose screen, 48 h (100 = growth as untreated, 0 = no growth, -100 = all killed)", "conditions": "10 µM unless noted"}
{"smiles": "O=C1C=CC(=O)N1c1ccc2ccccc2c1", "growth": "83.9% (inactive) and 88.8% (inactive)"}
{"smiles": "CCOc1ccc2cc(-c3nn(CC4CCN(C)CC4)c4ncnc(N)c34)ccc2c1", "growth": "96.7% (inactive) and 54.3% (inactive)"}
{"smiles": "CC(=O)N1CC(=O)NC1=S", "growth": "103% (inactive)"}
{"smiles": "COc1cc(-c2ncn(/C=C\\C(=O)OC(C)C)n2)cc(C(F)(F)F)c1", "growth": "7.55% (active)"}
{"smiles": "COc1ccc(/C=C/C(=O)c2cc(OC)c(OC)c(OC)c2)cc1OCc1cn(Cc2ccc(F)cc2)nn1", "growth": "69.4% (inactive)"}
{"smiles": "COc1cccc(/C=N/Nc2nc3ccccc3s2)c1OC", "growth": "49.9% (inactive)"}
{"smiles": "Cn1c2c(Cl)c(Cl)ccc2c2ccn3c(=O)c4ccccc4nc3c21", "growth": "106% (inactive)"}
{"smiles": "CCSc1nnc(NC(=O)COc2ccc(Cl)cc2C)s1", "growth": "108% (inactive)"}
{"smiles": "N=c1c2ccccc2nc2n1CCCCC2", "growth": "130% (inactive)"}
{"smiles": "CCCCCCCCCCCCCCCCCCOc1ccccc1CC(=O)OCC[N+]1(C)CCCC1", "growth": "22.9% (inactive)"}
{"smiles": "COc1cccc(NC(=O)Cn2cc(CN3CCN(c4ccnc5cc(Cl)ccc45)CC3)nn2)c1", "growth": "124% (inactive)"}
{"smiles": "Nc1c(C(=O)Nc2cccc(F)c2)sc2nc3c(cc12)C(=O)CCC3", "growth": "31.2% (inactive)"}
{"smiles": "CN1C(=O)/C(=C/c2cn(-c3ccccc3)nc2-c2ccccc2)SC1=S", "growth": "109% (inactive)"}
{"smiles": "O=C(Nc1nc2ccccc2s1)c1ccc(F)cc1", "growth": "111% (inactive)"}
{"smiles": "O=c1sc2ncnc3ncn1c32", "growth": "85.1% (inactive)"}
{"smiles": "NC(=O)CSc1oc(-c2ccccc2)nc1S(=O)(=O)c1ccc(Br)cc1", "growth": "82.1% (inactive)"}
{"smiles": "O=c1[nH]c2cc(Cl)c(Cl)cc2o1", "growth": "120% (inactive)"}
{"smiles": "O=C(O)C1C2C=CC(C2)C1C(=O)O", "note": "(stereo not given)", "growth": "25.8% (inactive) and 104% (inactive)"}
{"smiles": "C[C@@H]1[C@H]2[C@H](C=C3[C@@H]4CC[C@H]5Cc6nc7c(nc6C[C@]5(C)[C@H]4C[C@@H](O)[C@@]32C)C[C@@H]2CC[C@H]3C4=C[C@@H]5O[C@@]6(CC[C@](C)(CO)O6)[C@@H](C)[C@@]5(O)[C@@]4(C)[C@H](O)C[C@@H]3[C@@]2(C)C7)O[C@]12CCC(C)(C)O2", "growth": "4.6% (active)"}
{"smiles": "COc1ccc(-c2cc3ccc(N(C)C)cc3nc2N)c(F)c1", "growth": "-15.4% (active)"}
{"smiles": "Cc1ccc(/C=C2\\SC(=S)N(CC(=O)NCCCN3CCOCC3)C2=O)cc1", "growth": "99.4% (inactive)"}
{"smiles": "O=C(Nc1cccc(Cl)c1)c1cc2ccccc2cc1O", "growth": "5.85% (active) and -13.6% (active)"}
{"smiles": "CCOC(=O)C(C#N)Cc1ccccc1", "note": "(stereo not given)", "growth": "104% (inactive)"}
{"smiles": "COc1ccc(NC2=NC(C)(CO)CS2)cc1", "note": "(stereo not given)", "growth": "91.1% (inactive)"}
{"smiles": "Fc1ccc(-n2cc(COc3ncnc4sc5c(c34)CCCC5)nn2)cc1Cl", "growth": "101% (inactive)"}
{"smiles": "CC(=O)c1cccc(NS(=O)(=O)c2ccc(C)cc2)c1", "growth": "70.9% (inactive)"}
{"smiles": "COc1ccccc1CNC(=O)C1c2ccccc2C(=O)N(CC(C)C)C1c1cccs1", "note": "(stereo not given)", "growth": "67.9% (inactive)"}
{"smiles": "Cc1ccc(N=C2CSc3nnc(-c4csc5c4CCCC5)n3N2)cc1", "growth": "-25.4% (active)"}
{"smiles": "CCC(=O)Oc1ccc(-c2ccccc2)cc1Br", "growth": "96.5% (inactive)"}
{"smiles": "CCOC(=O)Nc1nc2ccccc2[nH]1", "growth": "101% (inactive) and -38.2% (active)"}
{"smiles": "O=C1COCCN1c1ccc(Nc2nc(Cl)nc(OCc3cn(Cc4ccccc4)nn3)n2)cc1", "growth": "40.3% (inactive)"}
{"smiles": "O=C(O)CCCCc1ccc([N+](=O)[O-])cc1", "growth": "74.8% (inactive) and 93.9% (inactive)"}
{"smiles": "COC(=O)/C=C1/SC(=Nc2ccc(C)cc2)N(CCc2c[nH]c3ccc(O)cc23)C1=O", "growth": "49.3% (inactive)"}
{"smiles": "CC1OC2CC(=O)OC2C2=C1C(=O)c1c(O)cccc1C2=O", "note": "(stereo not given)", "growth": "-47.8% (active)"}
{"smiles": "COc1ccc(NC(=O)c2cccc(-c3cc(=O)c4c(O)c(OC)c(OC)cc4o3)c2)cc1", "growth": "130% (inactive)"}
{"smiles": "O=C(/C=C/CN1CCCCC1)Nc1cc2c(Nc3ccc(F)c(Cl)c3F)ncnc2cc1OCCOC(F)F", "growth": "17.9% (inactive)"}
{"smiles": "O=[N+]([O-])c1ccc(Sc2ccncn2)c([N+](=O)[O-])c1", "growth": "16.8% (inactive)"}
{"smiles": "COc1ccccc1C(C[N+](=O)[O-])c1c(-c2ccccc2)[nH]c2cc(C)ccc12", "note": "(stereo not given)", "growth": "58.9% (inactive)"}
{"smiles": "COc1c(CNC(=O)CCl)cc2[nH]c(C)cc2c1CNC(=O)CCl", "growth": "39.4% (inactive)"}
{"smiles": "CN(CCC(=O)/C(=C\\c1ccccc1)c1ccc(Cl)cc1)Cc1ccccc1", "growth": "41% (inactive)"}
